In PubChem BioAssay (NCATS):
Inconclusive results are not listed. The source made the active and inactive calls. The call rests on the fitted dose curve; in most records, active means well fitted curve in the direction sought with a large enough effect; inconclusive means small, poorly fitted or top-dose-only effect, or another doubt; inactive means no such curve, though single readings can be large; an effect the other way counts as inactive or inconclusive.

Experiment: qHTS assay for measurement of the activity of small molecule inhibitors on Zika virus induced Caspase-3 activity in human iPSC derived neural progenitor cells (hNPCs) (AID 1224857); further: % of control where 0% means no effect; nearly all actives have a fitted effect of over 65% in size
Conditions: hNPCs ZIKV-induced caspase-3/7, Caspase-Glo luminescence, 6 h; series mostly up to 45.7 µM; activity change, negative = inhibition: at the top concentration
Outline: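 After overnight (16–20 h) culture at 350 cells/well, hNPCs get compound, then ZIKV 2 FFU/cell one hour later. Six hours on, Caspase-Glo 3/7 is added and luminescence measured.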

SMILES	activity change, negative = inhibition
CN(C)CC/C=C1/c2ccccc2COc2ccc(CC(=O)O)cc21	-0.798% (inactive)
Oc1c(Cl)cc(Cl)cc1Sc1cc(Cl)cc(Cl)c1O	10.3% (inactive)
Oc1ccc(Cl)cc1Sc1cc(Cl)ccc1O	-5.27% (inactive)
C[C@@H]1C(=O)NC2=Nc3cccc(Cl)c3CN21	-13% (inactive)
O=C(CCN1CCC(c2ccccc2)C1)c1ccc2c(c1)OCCO2 (stereo not given)	-3.31% (inactive)
COc1ccc(CN2CCN(C(c3ccc(F)cc3)c3ccc(F)cc3)CC2)c(OC)c1OC	6.51% (inactive)
COc1cc(-c2ccc(=O)[nH]n2)ccc1OC(F)F	-16.2% (inactive)
Cc1c(C(N)=O)cc([N+](=O)[O-])cc1[N+](=O)[O-]	-3.54% (inactive)
CCCCCCCCCCCCCCNCCO	17.9% (inactive)
NC(CO)(CO)CO	3.28% (inactive)
Cc1ccc(O)c2ncccc12	-3.77% (inactive)
COc1cc2c(cc1O)CC[C@@H]1[C@@H]2CC[C@]2(C)[C@@H](O)CC[C@@H]12	-2.99% (inactive)
C#C[C@]1(OC(C)=O)CC[C@H]2[C@@H]3CCC4=C[C@@H](OC(C)=O)CC[C@@H]4[C@H]3CC[C@@]21C	-2.51% (inactive)
NC(=NCCCCCCN=C(N)/N=C(\N)Nc1ccc(Cl)cc1)/N=C(\N)Nc1ccc(Cl)cc1	0.429% (inactive)
Nc1ccn([C@@H]2O[C@H](CO)[C@@H](O)C2(F)F)c(=O)n1	9.6% (inactive)
CC/C(=C(/CC)c1ccc(O)cc1)c1ccc(O)cc1	10.8% (inactive)
CCCCCCc1ccc(O)cc1O	2% (inactive)

SMILES	activity change, negative = inhibition
CC(=O)Oc1ccc2c(c1)CC[C@@H]1[C@@H]2CC[C@]2(C)[C@@H](O)CC[C@@H]12	28.5% (inactive)
O=c1c(-c2ccccc2)c1-c1ccccc1	26.6% (inactive)
Clc1ccc2c(c1)CCc1cccnc1C2=C1CCNCC1	192% (inactive)
COc1cc2c(cc1OC)C(C(C(=O)N(CCc1ccc(OC)c(OC)c1OC)CCc1ccc(OC)c(OC)c1OC)c1ccccc1)=NCC2 (stereo not given)	-2.09% (inactive)
Cc1c(F)c(N2CCNC(C)C2)cc2c1c(=O)c(C(=O)O)cn2C1CC1 (stereo not given)	4.49% (inactive)
CC(=O)OCC(=O)NCCCOc1cccc(CN2CCCCC2)c1	1.66% (inactive)
NCCCC[C@H](N[C@@H](CCc1ccccc1)C(=O)O)C(=O)N1CCC[C@H]1C(=O)O	-0.87% (inactive)
C#C[C@]1(O)CC[C@H]2[C@@H]3CCC4=CC(=O)CC[C@@H]4[C@H]3CC[C@@]21C	27.3% (inactive)
COC(=O)[C@@H]1CC2=CC(=O)CC[C@]2(C)[C@@]23O[C@@H]2C[C@@]2(C)[C@@H](CC[C@@]24CCC(=O)O4)[C@H]13	22.8% (inactive)
CCCC1O[C@@H]2C[C@H]3[C@@H]4CCC5=CC(=O)C=C[C@]5(C)[C@H]4[C@@H](O)C[C@]3(C)[C@]2(C(=O)CO)O1 (stereo not given in full)	4.15% (inactive)
CC1(C)CCC(NC(=O)[C@@H](N)CCC(=O)O)CC1	-8.46% (inactive)
CCCCCCCCCCCCCCCC[N+](C)(C)CCN(Cc1ccc(OC)cc1)c1ncccn1	8.23% (inactive)
CC(CCc1ccccc1)NCC(O)c1ccc(O)c(C(N)=O)c1 (stereo not given)	9.06% (inactive)
CCCCN1CCCC1C(=O)Nc1c(C)cc(C)cc1C (stereo not given)	12.1% (inactive)
CCCCCC=CCC=CCCCCCCCC(=O)OCC	59.3% (inactive)
CC(=O)Oc1ccc(C(=C2CCCCC2)c2ccc(OC(C)=O)cc2)cc1	-12.1% (inactive)
CCN1CCCC1=O	-2.63% (inactive)

Experiment: qHTS assay for measurement of the activity of small molecule inhibitors on Zika virus induced Caspase-3 activity in human astrocytoma cells (AID 1224859);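 further: plate controls were ZIKV-infected untreated cells for no effect and uninfected cells for full effect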
Conditions: SNB-19 ZIKV-induced caspase-3/7, luminescence, 6 h; series mostly up to 45.7 µM; activity change, negative = inhibition: at the top concentration
Outline: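 Inhibition of Zika-induced caspase-3/7 activity: SNB-19 cells, 1 h compound pretreatment, ZIKV 2 FFU/cell for 6 h at 37 C, Caspase-Glo luminescence read-out.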

SMILES	activity change, negative = inhibition
COc1ccc(CN2CCN(C(c3ccc(F)cc3)c3ccc(F)cc3)CC2)c(OC)c1OC	8.62% (inactive)
OC[C@H]1O[C@H](O[C@]2(CCl)O[C@H](CCl)[C@@H](O)[C@@H]2O)[C@H](O)[C@@H](O)[C@H]1Cl	-6.27% (inactive)
COc1cc2c(cc1O)CC[C@@H]1[C@@H]2CC[C@]2(C)[C@@H](O)CC[C@@H]12	17.4% (inactive)
Nc1ccn([C@@H]2O[C@H](CO)[C@@H](O)C2(F)F)c(=O)n1	-5.23% (inactive)
CCCn1c(=O)[nH]c(=O)c2[nH]cnc21	13.9% (inactive)

Experiment: qHTS assay to identify small molecule inhibitors of chordoma cells - UCH-1 (AID 1259355); further: on the % scale 0 is the no-effect control and ±100 the full control effect; nearly all actives have a fitted effect of over 55% in size
Conditions: UCH-1 chordoma viability, CellTiter-Glo, 48 h, combination, with auranofin plus four topoisomerase inhibitors; series mostly up to 46.1 µM; activity, negative = inhibition: at the top concentration
Outline: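 Luminescent ATP read-out (CellTiter-Glo, 30min at room temperature) measured viability of UCH-1 cells exposed for 48hr to test drugs at 15 concentrations, co-dosed with a five-agent combination of auranofin, camptothecin, doxorubicin, rubitecan and topotecan.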

SMILES	activity, negative = inhibition
CN(C)CC/C=C1/c2ccccc2COc2ccc(CC(=O)O)cc21	12.3% (inactive)
Oc1c(Cl)cc(Cl)cc1Sc1cc(Cl)cc(Cl)c1O	-33.6% (inactive)
C[C@@H]1C(=O)NC2=Nc3cccc(Cl)c3CN21	-27.5% (inactive)
O=C(CCN1CCC(c2ccccc2)C1)c1ccc2c(c1)OCCO2 (stereo not given)	-1.51% (inactive)
COc1cc(-c2ccc(=O)[nH]n2)ccc1OC(F)F	-19.6% (inactive)
Cc1c(C(N)=O)cc([N+](=O)[O-])cc1[N+](=O)[O-]	-12.1% (inactive)
CCCCCCCCCCCCCCNCCO	-17.4% (inactive)
NC(CO)(CO)CO	-23% (inactive)
Cc1ccc(O)c2ncccc12	-8.58% (inactive)
C#C[C@]1(OC(C)=O)CC[C@H]2[C@@H]3CCC4=C[C@@H](OC(C)=O)CC[C@@H]4[C@H]3CC[C@@]21C	-39.3% (inactive)
CC/C(=C(/CC)c1ccc(O)cc1)c1ccc(O)cc1	12.9% (inactive)
CCCCCCc1ccc(O)cc1O	-20.2% (inactive)
CC(=O)Oc1ccc2c(c1)CC[C@@H]1[C@@H]2CC[C@]2(C)[C@@H](O)CC[C@@H]12	-20.9% (inactive)
Clc1ccc2c(c1)CCc1cccnc1C2=C1CCNCC1	-25% (inactive)
COc1cc2c(cc1OC)C(C(C(=O)N(CCc1ccc(OC)c(OC)c1OC)CCc1ccc(OC)c(OC)c1OC)c1ccccc1)=NCC2 (stereo not given)	-18.1% (inactive)
Cc1c(F)c(N2CCNC(C)C2)cc2c1c(=O)c(C(=O)O)cn2C1CC1 (stereo not given)	-5.82% (inactive)
CC(=O)OCC(=O)NCCCOc1cccc(CN2CCCCC2)c1	-2.36% (inactive)
NCCCC[C@H](N[C@@H](CCc1ccccc1)C(=O)O)C(=O)N1CCC[C@H]1C(=O)O	-25.6% [at 20.6 µM] (inactive)
C#C[C@]1(O)CC[C@H]2[C@@H]3CCC4=CC(=O)CC[C@@H]4[C@H]3CC[C@@]21C	-3.64% (inactive)
CC1(C)CCC(NC(=O)[C@@H](N)CCC(=O)O)CC1	21.6% (inactive)
CC(CCc1ccccc1)NCC(O)c1ccc(O)c(C(N)=O)c1 (stereo not given)	-1.42% (inactive)
CCCCN1CCCC1C(=O)Nc1c(C)cc(C)cc1C (stereo not given)	-15.6% (inactive)
CCCCCC=CCC=CCCCCCCCC(=O)OCC	0.739% (inactive)
CC(=O)Oc1ccc(C(=C2CCCCC2)c2ccc(OC(C)=O)cc2)cc1	-14.8% (inactive)
CCCn1c(=O)[nH]c(=O)c2[nH]cnc21	-8.96% (inactive)
CCN1CCCC1=O	-27% (inactive)
